Measurements from PubChem BioAssay.
Active and inactive are the calls of the source. How the calls were made is not given here.

These molecules were tested against Pantothenate synthetase (Mycobacterium tuberculosis (strain ATCC 25618 / H37Rv)) (UniProt P9WIL5) (assay: Coupled enzyme confirmation of inhibitors against recombinant Mtb PanC (AID 375;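 further: 0% = full reaction with vehicle and 100% = no enzyme background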)). Conditions: coupled enzyme assay; at 10 µM, stronger effect = higher value.
Chain of Pantothenate synthetase (Mycobacterium tuberculosis (strain ATCC 25618 / H37Rv)) (P9WIL5 whole entry, looked up): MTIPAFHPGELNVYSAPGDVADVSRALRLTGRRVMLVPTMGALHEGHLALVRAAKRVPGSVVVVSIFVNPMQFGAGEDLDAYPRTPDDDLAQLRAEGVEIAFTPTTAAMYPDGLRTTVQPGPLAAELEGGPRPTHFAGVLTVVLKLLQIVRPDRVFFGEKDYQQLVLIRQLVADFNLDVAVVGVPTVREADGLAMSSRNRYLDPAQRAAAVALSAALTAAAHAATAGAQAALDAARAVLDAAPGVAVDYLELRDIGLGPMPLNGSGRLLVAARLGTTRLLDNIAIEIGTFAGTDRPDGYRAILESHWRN
`CC(=O)NCCn1ccc2ccccc21` was tested, and the inhibition was 0% (inactive). In the case of `O=C(O)c1ccc2noc(-c3ccccc3)c2c1`, the inhibition is reported as 0% (inactive). `CN1CCc2c(sc3c2c(=O)n(-c2ccccc2)c2nnc(SCc4ccc(F)cc4)n32)C1` was tested, and the inhibition was 0% (inactive). For `Cc1ccccc1OCc1nnc(SCC(=O)NCc2ccccc2)n1C`, the inhibition was 0% (inactive). `Cc1cc(C)c2c(N)c(C(=O)N3CCN(c4ncccn4)CC3)sc2n1` was tested, and the inhibition was 3% (inactive). In the case of `Cc1ccc(S(=O)(=O)N2CCCC(c3nnc4n3-c3ccccc3SC4)C2)cc1` (centres undefined), the inhibition is reported as 9% (inactive). In the case of `Cc1ccccc1NC(=O)c1ccc(NC(=O)c2ccco2)cc1`, the inhibition is reported as 0% (inactive). In the case of `O=C(NC1CCCC1)c1cc(-c2cccs2)on1`, the inhibition is reported as 6% (inactive). With `CC1CCCCC1NC(=O)c1nn(C)c(=O)c2ccccc12` (centres undefined) the inhibition was 0% (inactive). With `COc1ccc(S(=O)(=O)N2CCC(C(=O)Nc3c(F)cccc3F)CC2)cc1` the inhibition was 2% (inactive). With `Cc1nnc(SCCCn2c(N3CCCCC3)nc3c2c(=O)[nH]c(=O)n3C)s1` the inhibition was 0% (inactive). In the case of `CCOC(=O)C1CCCN(CCC(C)c2ccccc2)C1` (centres undefined), the inhibition is reported as 1% (inactive). For `Cc1cc(/C=N/n2cnnc2)c(C)n1-c1cccc(Cl)c1`, the inhibition was 0% (inactive). With `Cc1ccc2cc(C(c3nnnn3CC3CCCO3)N3CCCC4(CCCCC4)C3)c(=O)[nH]c2c1` (centres undefined) the inhibition was 0% (inactive). For `COCC(=O)n1nc(NCc2ccc(OC)cc2)nc1NCc1ccc(OC)cc1`, the inhibition was 0% (inactive). With `Cc1ccccc1-n1nnnc1SCC(=O)Nc1ccc(S(=O)(=O)N2CCCC2)cc1` the inhibition was 0% (inactive). In the case of `CC(=O)Oc1ccc(CCC(C)OC(C)=O)cc1` (centres undefined), the inhibition is reported as 8% (inactive). In the case of `CNC(=O)CN(C#N)c1nc(N(C)C)nc(N(C)C)n1`, the inhibition is reported as 0% (inactive). For `Cc1cc(C)nc(SCc2nnc(SCc3ccccc3Cl)o2)n1`, the inhibition was 0% (inactive). With `CCOC(=O)c1ccccc1NC(=O)CSc1nccn1C` the inhibition was 0% (inactive). With `COc1cc2c(cc1OC)C(c1ccccc1O)N(C1CC(=O)N(c3ccccc3)C1=O)CC2` (centres undefined) the inhibition was 0% (inactive). `N#Cc1nc(-c2ccccc2Cl)oc1N1CCOCC1` was tested, and the inhibition was 0% (inactive). For `CCCS(=O)(=O)N1CCN(C(=O)c2cccnc2)CC1`, the inhibition was 0% (inactive). With `C[C@]12CC[C@@H]3c4ccc(O)cc4C(=O)C[C@H]3[C@@H]1CC[C@@H]2O` the inhibition was 0% (inactive). For `COc1cc(C(=O)N2CCN(C(=O)CC(C)C)CC2)cc(OC)c1OC`, the inhibition was 0% (inactive). `O=C(c1ccco1)N1CCN(CCCCN2C(=O)c3ccccc3C2=O)CC1` was tested, and the inhibition was 5% (inactive). For `Cc1cccc(C)c1OCc1nnc2c3cnn(C)c3ncn12`, the inhibition was 0% (inactive). For `CC(C(=O)N1CCCCC1)n1ncn2cccc2c1=O` (centres undefined), the inhibition was 0% (inactive). With `CCCCCC(=O)N1CC2(CC)CN(C(=O)CCCCC)CC(CC)(C1)C2=O` the inhibition was 4% (inactive). In the case of `CC1=C(C)C(=O)NC(Nc2nc(C)c3cc(C)cc(C)c3n2)N1` (centres undefined), the inhibition is reported as 0% (inactive). In the case of `Cc1ccc(S(=O)(=O)N2CCN(C(=O)CSC3CCCC3)CC2)c(C)c1`, the inhibition is reported as 0% (inactive). For `Cc1ccc(N2CC(C(=O)N3CCN(C(=O)c4ccco4)CC3)CC2=O)cc1` (centres undefined), the inhibition was 0% (inactive). In the case of `O=C(CSc1nnnn1-c1ccc(Cl)cc1)NC(=O)Nc1ccc2c(c1)OCCO2`, the inhibition is reported as 2% (inactive). For `Cc1oc(-c2ccccc2F)nc1CS(=O)(=O)CC(=O)NCCCN1CCc2ccccc2C1`, the inhibition was 0% (inactive). For `O=C(CCN1C(=O)c2ccccc2C1=O)N1CCN(C(=O)c2ccccc2)CC1`, the inhibition was 0% (inactive). For `CCOC(=O)C(CC)Sc1ncnc2nc[nH]c12` (centres undefined), the inhibition was 0% (inactive). With `O=C(CSc1nc2c(c(=O)n1-c1ccc(F)cc1)SCC2)NCC1CCCO1` (centres undefined) the inhibition was 6% (inactive). `O=c1cc(-c2ccccc2)[nH]c2nc3ccccc3n12` was tested, and the inhibition was 0% (inactive). For `O=C(CCC(=O)N1CCc2ccccc2C1)N1CCN(S(=O)(=O)c2ccccc2)CC1`, the inhibition was 0% (inactive).
